# From PubChem BioAssay (Tox21)
# Records with an inconclusive call do not appear. Where a call stands in place of a potency, no number is given. Activity calls are given as the source filed them. Calls come from the whole dose curve; as a rule, active = well fitted inhibition curve with a large enough effect in the repeat runs; inconclusive = weak or mixed curves; inactive = no such curve, though single readings can be large or run the other way.
# Target: Aromatase (Homo sapiens) (UniProt P11511)
# Test: qHTS assay to identify aromatase inhibitors (AID 743083); note: nearly all actives have a fitted effect of over 55% in size
# Conditions: MCF-7 aro ERE, testosterone-driven ERE luciferase, 24 h; series mostly up to 70.3 µM
# Potency is the fitted concentration of half-maximal effect.
# Aromatase (Homo sapiens), sequence (P11511 whole entry, looked up): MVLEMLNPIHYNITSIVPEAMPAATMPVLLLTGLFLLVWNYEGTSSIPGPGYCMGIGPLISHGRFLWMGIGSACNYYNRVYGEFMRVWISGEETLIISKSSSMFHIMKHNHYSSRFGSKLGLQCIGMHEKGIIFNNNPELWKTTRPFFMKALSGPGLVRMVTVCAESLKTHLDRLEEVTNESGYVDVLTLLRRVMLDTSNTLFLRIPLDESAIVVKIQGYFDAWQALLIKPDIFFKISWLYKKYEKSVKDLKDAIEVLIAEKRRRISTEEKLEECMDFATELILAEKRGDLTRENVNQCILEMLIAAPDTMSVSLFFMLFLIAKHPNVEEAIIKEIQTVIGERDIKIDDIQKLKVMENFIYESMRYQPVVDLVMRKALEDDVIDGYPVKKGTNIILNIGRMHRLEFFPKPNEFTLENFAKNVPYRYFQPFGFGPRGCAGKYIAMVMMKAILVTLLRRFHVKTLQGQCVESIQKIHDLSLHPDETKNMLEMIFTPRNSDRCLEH
Compound,Potency,"activity, negative = inhibition"
O.O.O.O.O.O.O=S(=O)([O-])[O-].[Ni+2],inactive,–
CCOP(=O)(OCC)Oc1nc(Cl)c(Cl)cc1Cl,27.1 µM (active),–
CC(=O)[O-].CC(=O)[O-].O.O.O.[Pb+2],inactive,–
Cc1c([N+](=O)[O-])cc2c(c1[N+](=O)[O-])C(C)(C)CC2(C)C,27.3 µM (active),–
CC(=O)[O-].CC(=O)[O-].CC(=O)[O-].[Sb+3],–,2.18% [at 8.47 µM] (inactive)
ClCBr,inactive,–
Cc1ccn2nc(S(=O)(=O)Nc3c(F)cccc3F)nc2n1,inactive,–
CC(=O)O.CC(=O)O.CC(=O)O.CC(=O)O.CC(=O)O.CC(=O)O.CC(=O)O.O.O.[Cr].[Cr].[Cr],inactive,–
CCCC[N+]1(C)CCCC1 (tested in a mixture with another compound),inactive,–
Nc1c(Cl)c(Cl)c(Cl)c(Cl)c1Cl,inactive,–
CCCCC(CC)COC(=O)OOC(C)(C)C (configuration not stated),inactive,–
COC(=O)C(C)N(C(=O)c1ccco1)c1c(C)cccc1C (configuration not stated),inactive,–
OCC(Br)CBr (configuration not stated),inactive,–
CCCN,inactive,–
O=C1C[C@@H]2OCC=C3CN4CC[C@]56c7ccccc7N1[C@H]5[C@H]2[C@H]3C[C@H]46,inactive,–
COP(=S)(OC)Oc1nc(Cl)c(Cl)cc1Cl,inactive,–
Cc1cc2c3c(c1)C(c1ccccc1)=N[C@@H](NC(=O)c1ccncc1)C(=O)N3CC2,inactive,–
CCCCCON=O,inactive,–
c1ccc(Nc2ccc(Nc3ccccc3)cc2)cc1,inactive,–
Oc1ccc2[nH]cc(CCCCN3CC=C(c4ccccc4)CC3)c2c1,inactive,–
CCCCn1cc[n+](C)c1 (tested in a mixture with another compound),inactive,–
CC(O)C(=O)[O][Hg][c]1ccccc1 (configuration not stated),0.969 µM (active),–
COP(=O)(OC)Oc1ccc([N+](=O)[O-])cc1,34.4 µM (active),–
BrCC(Br)(Br)Br,inactive,–
O=C(N[C@H]1N=C(c2ccccc2F)c2cccc3c2N(CC3)C1=O)c1cc2ccccc2[nH]1,inactive,–
CCC[CH2][Sn]([CH2]CCC)([O]C(C)=O)[O]C(C)=O,15.5 µM (active),–
c1ccc(N=NNc2ccccc2)cc1,inactive,–
